Results on 39 molecules are retold here after PubChem BioAssay (Tox21).

Results filed as inconclusive are left out. Where a call stands in place of a potency, no number is given. Some structures have more than one record in an assay (separate samples or runs), and their calls can disagree. A number with no mark means an inactive call. The source made the active and inactive calls. The call rests on the fitted dose curve.
Potency means the concentration at half of the fitted maximal effect.

The test is described as follows: qHTS assay for small molecules that induce genotoxicity in human embryonic kidney cells expressing luciferase-tagged ATAD5 - cell viability (AID 651634). Further: nearly all actives have a fitted effect of over 25% in size. The note with it: HEK293T ATAD5-luc cells viability, CellTiter-Fluor, 15.5 h; series mostly up to 83.3 µM. The text has this: National Center for Advancing Translational Sciences [NCATS]
NIH Chemical Genomics Center [NCGC]
U.S. Environmental Protection Agency [EPA]
National Institutes of Environmental Health Sciences [NIEHS]
National Toxicology Program [NTP]
U.S. Food and Drug Administration [FDA]
Enhanced Level of Genome Instability Gene 1 (ELG1; human ATAD5) protein levels increase in response to various types of DNA damage. Using a luciferase reporter-gene tagged with ElG1, a cell-based assay [developed by Kyungjae Myung, NHGRI, NIH] was used to measure the induction of ATAD5 in human embryonic kidney cells (HEK293T). So, increase in luciferase activity can be used to identify the compounds that cause genetic stress. In addition to genotoxicity, these cells were also used to test for cytotoxicity by measuring the protease activity within live cells.
Tox21 Assay Protocol Summary:
For cytotoxicity screening, 2,000 cells in 5 uL/well were dispensed into white, solid-bottom 1536-well plates using a Multidrop Combi (Thermo Scientific) dispenser. Following transfer of 23 nL compound or DMSO vehicle by a pin tool, the plates were incubated 15.5 hr at 37C and 5% CO2. 1 ul CellTiter-Fluor reagent (Promega, Madison, WI) was then added to each plate and following 30 min incubation at 37C, fluorescence intensity was quantified on a ViewLux CCD-based plate reader.
For the molecule `O=C1CCCCO1`, the Potency entry was “inactive”. Still for that read-out and setting: the same measure for `OCC1(CO)COCOC1`: “inactive”.

As to `COc1ccc(CCO)cc1`, the Potency entry is “inactive”. Same read-out and setting: under `NCC1(Cc2noc(=O)[nH]2)CCCCC1` stands “inactive”; under `O=C(Cn1ccnc1[N+](=O)[O-])NCc1ccccc1`, “inactive”; under `CC(C)Nc1ccccc1`, “inactive”. On to `O=S(=O)(O)c1ccc2c(N=Nc3ccc(S(=O)(=O)O)c4ccccc34)c(O)c(S(=O)(=O)O)cc2c1`, for which the Potency is 13.3 µM (active) and the activity, negative = cytotoxicity is -17.7% [at 8.08 µM]. With `CCO[Si](CC)(OCC)OCC`, the Potency result was “inactive”. The same measure, in the same setting: under `CC(C)Cn1cnc2c1c(=O)n(C)c(=O)n2C` stands “inactive”; under `CC1CCc2c(N3CCC(O)CC3)c(F)cc3c(=O)c(C(=O)O)cn1c23` (stereo not given), “inactive”.

For `O=C1OCCO1`, the Potency result is “inactive”. Still for that read-out and setting: the same measure for `Cn1c(=O)c2c(ncn2CCO)n(C)c1=O`: “inactive”.

For the molecule `CCC(=O)CC`, the Potency result is “inactive”. Same read-out and setting: the same measure for `N[C@@H](CSCCCO)C(=O)O`: “inactive”; for `CC(=O)CCc1ccc(OC(C)=O)cc1`: “inactive”. Still for that read-out and setting: under `CC1(C)[C@H]2CC[C@](C)(C2)[C@H]1O` stands “inactive”. The same measure, in the same setting: under `CCNC(=O)NCc1cccc(Cl)c1` stands “inactive”; under `CCCCOCCOC(=O)COc1ccc(Cl)cc1Cl`, “inactive”; under `CC1(C)Cc2cccc(N)c2O1`, “inactive”.

For the molecule `COC(C)(OC)OC`, the Potency entry is “inactive”. Still for that read-out and setting: the same measure for `CN1C[C@@H]2C[C@H]1CN2c1cc2c(cc1F)c(=O)c(C(=O)O)cn2C1CC1`: “inactive”; for `O=[N+]([O-])c1c(Cl)cc(Cl)cc1Cl`: “inactive”; for `O/N=C/C=N/O`: “inactive”. On to `Cc1ncc([N+](=O)[O-])n1CC(C)O` (stereo not given), for which the Potency result was “inactive”. On the same count and under the same terms, the same measure for `CC1=C(C(=O)O)N2C(=O)[C@@H](NC(=O)[C@H](N)c3ccccc3)[C@H]2SC1`: “inactive”; for `OC[C@H]1O[C@@H](O[C@@H]2[C@@H](CO)O[C@](O)(CO)[C@H]2O)[C@H](O)[C@@H](O)[C@H]1O`: “inactive”.

Turning to `Cn1nnc2c(C(N)=O)ncn2c1=O`, the Potency entry was “inactive”. Still for that read-out and setting: under `CC1c2ccccc2CN1NC(=O)c1ccc(Cl)c(S(N)(=O)=O)c1` (stereo not given) stands “inactive”; under `NCc1ccc(S(N)(=O)=O)cc1`, “inactive”; under `C[Si]1(C)O[Si](C)(C)O[Si](C)(C)O[Si](C)(C)O[Si](C)(C)O1`, “inactive”. Still for that read-out and setting: under `CCC[C@@H]1C[C@@H](C(=O)N[C@@H]([C@H]2O[C@H](SC)[C@H](O)[C@@H](O)[C@H]2O)[C@@H](C)O)N(C)C1` stands “inactive”.

On to `CCCCCCCCCCCCCCCCCC#N`, for which the Potency entry is “inactive”. As for `c1ccc(-c2nn[nH]n2)cc1`, the Potency result was “inactive”. The same measure, in the same setting: under `CCC(=O)c1c(O)cc(O)cc1O` stands “inactive”; under `CC(C)OC(=O)OCOP(=O)(CO[C@H](C)Cn1cnc2c(N)ncnc21)OCOC(=O)OC(C)C`, “inactive”. Regarding `Fc1ccccc1`, the Potency entry was “inactive”.

Take `CN(C)CCN(C)CCO`: the Potency result was “inactive”. For the molecule `OCCN1CCOCC1`, the Potency result was “inactive”. Same read-out and setting: the same measure for `Cc1c(C(=O)c2c[nH]n(C)c2=O)ccc(S(C)(=O)=O)c1C1=NOCC1`: “inactive”.
